This is an account of results in PubChem BioAssay AID686979 (National Center for Advancing Translational Sciences (NCATS), 2013).

SMILES strings stand for the structures. Screen size: about 420,000 compounds; about 50,000 (12%) were called active. Roughly 26% stayed inconclusive and do not appear here. The sample as a whole holds a higher share of actives than the screen did. Unmarked numbers belong to inactive results. Calls come from the whole dose curve; as a rule, active = well fitted inhibition curve with a large enough effect; inconclusive = small, poorly fitted or top-dose-only effect; inactive = flat fitted curve, though single readings scatter.
% is set by controls: 0 for no effect and ±100 for the full control effect; potency is the fitted concentration of half-maximal effect.

The assay is described as follows: qHTS for Inhibitors of human tyrosyl-DNA phosphodiesterase 1 (TDP1): qHTS in cells in presence of CPT. Note: nearly all actives have a fitted effect of over 55% in size. The following applies: chicken DT40 Tdp1-/-;hTDP1 cells + 20 nM CPT, ATP luminescence, 48 h; series mostly up to 46.2 µM; activity change, negative = growth inhibition: at the top concentration. Put shortly: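 Chicken DT40 Tdp1-/- cells complemented with human TDP1, 400 cells/well, exposed to compounds plus 20 nM camptothecin for at least 48 h at 37 C; viability read as ATP content by CellTiter-Glo luminescence.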
On to `Cc1ccc(N(C(=O)c2ccc(CN3CCOCC3)o2)C(C(=O)NCCC(C)C)c2cccs2)c(C)c1` (stereo not drawn), for which the “activity change, negative = growth inhibition” value is 11.6%. Turning to `COc1ccc(C(N)c2csc(NC(=O)Nc3cccc(C(F)(F)F)c3)n2)cc1` (stereo not drawn), the Potency was 18.4 µM (active). With `O=C(COc1coc(CN2CCN(c3ccccc3)CC2)cc1=O)N1CCc2ccccc21`, the “activity change, negative = growth inhibition” value is -5.85%. Consider `COc1cc([N+](=O)[O-])ccc1NC(=S)N1CCN(c2ccccn2)CC1`, for which the “activity change, negative = growth inhibition” value is -24.2%. Take `CCc1nccn1CCC(=O)N1CCCC(N2CCN(c3ccccc3F)CC2)C1` (stereo not drawn): the “activity change, negative = growth inhibition” value is -6.03%. On to `COc1ccc(NC(=O)c2cccc3c2C(=O)N(CC2CCCO2)C3)cc1OC` (stereo not drawn), for which the Potency is 23.1 µM (active). On to `Cc1cc(C)nc(Nc2n[nH]c(-c3ccccc3N)n2)n1`, for which the “activity change, negative = growth inhibition” value was -6.41%. Turning to `CCC1OC(c2ccc([N+](=O)[O-])cc2)=Nc2ccccc21` (stereo not drawn), the “activity change, negative = growth inhibition” value is 3.74%. For `CC(C)Cn1cc(-c2cncc3nccn23)cn1`, the “activity change, negative = growth inhibition” value is 5.95%. As to `O=C(COc1ccc(-n2cnnn2)cc1)Nc1ccccc1Cl`, the “activity change, negative = growth inhibition” value is -7.88%. Consider `COc1ccc(Cl)cc1NC(=O)CCn1c(=O)c2cccn2c2ccccc21`, for which the Potency was 20.6 µM (active). As to `COc1ccc(-c2cc(C(F)(F)F)n3nc(C(=O)N4CCOCC4)c(Cl)c3n2)cc1`, the Potency is 16.4 µM (active). Consider `COc1cccc(C(O)Cc2nc3ccccc3n2C)c1OC` (stereo not drawn), for which the “activity change, negative = growth inhibition” value was 11.4%. Take `O=C(COc1ccccc1)N1CCN=C1SCc1cccc(F)c1`: the “activity change, negative = growth inhibition” value was -17.8%. Still for that read-out and setting: under `CCOc1ccc(N(CC(=O)Nc2cccc(OC)c2)S(C)(=O)=O)cc1` stands -24.5%; under `CCOc1ccc(NC(=S)N2CCC(NC(=O)c3ccccc3)CC2)cc1`, 10.3%. For `CCc1ccc(OCCCn2c(CCCNC(=O)C3CCCCC3)nc3ccccc32)cc1`, the Potency is 8.91 µM (active). Regarding `CCOC(=O)N1CCN(C(=O)C2CCCN(c3ncnc4c3sc3cccc(F)c34)C2)CC1` (stereo not drawn), the “activity change, negative = growth inhibition” value was -104%. Same read-out and setting: under `COc1cc(/C=C2/C(=O)NN(c3cccc(Cl)c3)C2=O)cc(Br)c1O` stands -0.608%. As to `CCOC(=O)c1c(C)[nH]c(C2=NNC(=NC(C)COC)SC2)c1C` (stereo not drawn), the Potency was 20.6 µM (active).

`CC(C)Oc1ccc(CCc2n[nH]c(=S)n2Cc2ccccc2)cc1`: the Potency is 25.9 µM (active). Regarding `CCc1nc2ccc(C(=O)Nc3cccc(OC)c3)cn2c1N(CCC(C)C)CCN(C)C`, the “activity change, negative = growth inhibition” value is -98.8%. Take `CC(=O)NC(CC(=O)Nc1nccs1)c1ccccc1` (stereo not drawn): the “activity change, negative = growth inhibition” value was -13%. Take `O=C(CCl)Nc1cccc(CP(=O)(c2ccccc2)c2ccccc2)c1`: the Potency was 3.26 µM (active). `Cc1cccc(NC(=O)COC(=O)CCc2ccccc2)c1C`: the “activity change, negative = growth inhibition” value was -6.21%. With `CCCOc1ccc(/C=N/NC(=O)C2CC2)c(OCCC)c1`, the “activity change, negative = growth inhibition” value was -3.44%. As to `CCCS(=O)(=O)NC(=O)C1(C)CCN(C(=O)c2sccc2C)C1` (stereo not drawn), the “activity change, negative = growth inhibition” value is 2.03%.

As to `CCOC(=O)c1sc(NC(=O)C2CSC3(C)CCC(=O)N23)nc1C` (stereo not drawn), the “activity change, negative = growth inhibition” value is 6.57%. Turning to `COc1cc(OC)cc(C(=O)OCC(=O)Nc2ccc(F)cc2F)c1`, the “activity change, negative = growth inhibition” value is 10.6%. On the same count and under the same terms, under `CC(=O)Cc1nsc(NC(=O)c2ccc(Cl)cc2Cl)n1` stands 11.2%; under `CCC(C)N1CC(=O)N2Cc3[nH]c4ccccc4c3C[C@H]2C1=O` (stereo partly drawn), -2.41%; under `Cc1cccc(N(C(=O)Cn2nnc(-c3ccc(C)o3)n2)C(C(=O)NC2CCCC2)c2ccncc2)c1` (stereo not drawn), -14.6%. `NC1=CC(=O)C(=O)c2cccnc21`: the Potency is 3.66 µM (active).

On to `O=c1[nH]c(-c2cccs2)nc2ccccc12`, for which the “activity change, negative = growth inhibition” value was -22.6%. Regarding `COc1ccc(CNC(=O)C2CCN(C(=O)c3ccco3)CC2)cc1`, the “activity change, negative = growth inhibition” value is -4.73%. On to `CC(NC(=O)c1ccco1)c1ccc2c(c1)OCO2` (stereo not drawn), for which the “activity change, negative = growth inhibition” value was -3.51%. Same read-out and setting: under `COc1ccc(C(CNCC(=O)Nc2ccccc2F)N(C)C)cc1` (stereo not drawn) stands -3.81%.

As for `Cc1ccc(S(=O)(=O)N2CC(O)C[C@H]2C(=O)OCC(=O)Nc2ccc(N3CCOCC3)cc2)cc1C` (stereo partly drawn), the “activity change, negative = growth inhibition” value is -0.832%. As for `COc1ccc(N2C(=O)NC(NS(=O)(=O)c3ccc(Cl)cc3)(C(F)(F)F)C2=O)cc1` (stereo not drawn), the “activity change, negative = growth inhibition” value is 4.4%. Regarding `CCOc1ccc(S(=O)(=O)N(CC(=O)NCCSCc2ccc(C)cc2)c2ccccc2)cc1`, the Potency result is “inactive”.

Take `Cc1ccc(O)c(NC(=O)c2cc(-c3ccc(F)cc3)no2)c1`: the “activity change, negative = growth inhibition” value is -16.7%. For the compound `O=C(C[C@@H]1C/C=C\CCC(=O)OC[C@@H]2CCCN2C1=O)NCCO`, the “activity change, negative = growth inhibition” value is 0.104%. As for `Oc1ccc(-c2nc3ccccc3nc2-c2ccc(O)cc2O)c(O)c1`, the “activity change, negative = growth inhibition” value was -11.8%.

In the case of `COc1ccc(CCNS(=O)(=O)c2cccc3cccnc23)cc1OC`, the “activity change, negative = growth inhibition” value is -2.46%. Turning to `CCOC(=O)C1=C(c2ccccc2)O/C(=C(/C(=O)OC)C(F)(F)F)S1`, the “activity change, negative = growth inhibition” value was -15.8%. As for `CC1=C(C(=O)OC2CCCCC2)C(c2cccnc2)n2ncnc2N1` (stereo not drawn), the Potency was 14.6 µM (active).

Turning to `O=C(NNC(=O)c1cnccc1C(F)(F)F)c1ccc(Cl)cc1`, the “activity change, negative = growth inhibition” value is -1.63%.

`CCOC(=O)c1ccc(NC(=O)Cn2cc(S(=O)(=O)Cc3ccccc3F)c3ccccc32)cc1`: the “activity change, negative = growth inhibition” value was -26.9%.

As to `CN1CCN(C(=O)c2ccc(NC(=O)c3ccc(Br)o3)cc2)CC1`, the “activity change, negative = growth inhibition” value is 7.4%. In the case of `O=C(Cc1ccc(F)cc1)N1CCN=C1SCc1cccc([N+](=O)[O-])c1`, the “activity change, negative = growth inhibition” value is 2.67%. For `Cc1cc(C(=O)N/N=C/c2ccccc2[N+](=O)[O-])c(C)o1`, the “activity change, negative = growth inhibition” value was -1.02%.

Regarding `O=C(CCC(=O)c1cccs1)Nc1nc2ccccc2s1`, the “activity change, negative = growth inhibition” value is -6.62%. In the case of `COc1ccc(CCNC(=O)COC(=O)Cc2ccccc2F)cc1`, the “activity change, negative = growth inhibition” value is -7.27%.
